# Test results reported in PubChem BioAssay AID485364 (National Center for Advancing Translational Sciences (NCATS), 2010).
# The whole screen tested about 360,000 compounds, of which about 11,000 (3.1%) were called active. About 4% were inconclusive and are not listed. The call rests on the fitted dose curve; in most records, active means well fitted inhibition curve with a large enough effect; inconclusive means small, poorly fitted or top-dose-only effect; inactive means no such curve, though single readings can be large or run the other way. Only a selection was taken, and actives are over-represented in it overall.
# Target: Schistosoma mansoni thioredoxin glutathione reductase (TGR) (UniProt Q962Y6)
# Assay: qHTS Assay for the Inhibitors of Schistosoma Mansoni Peroxiredoxins; further: nearly all actives have a fitted effect of over 60% in size
# Settings: purified TGR, DTNB reduction, TNB absorbance 405 nm; series mostly up to 114 µM; activity change, negative = inhibition: at the top concentration
# Summary of the method: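 Kinetic colorimetric format: TGR-catalysed, NADPH-driven DTNB reduction monitored via TNB absorbance. Enzyme dispensed at 20 nM; compound exposure 15 min at room temperature before reaction start.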
# On the % scale 0 is the no-effect control and ±100 the full control effect; potency means the concentration at half of the fitted maximal effect.
SMILES,"activity change, negative = inhibition",Potency
CCN(CCCNC(=O)Cn1ncc2c([nH]c3ccccc32)c1=O)c1cccc(C)c1,-0.871% (inactive),–
COc1ccc(NC(=S)Nc2ccccc2Cl)cn1,–,20 µM (active)
Cc1ccc(NS(=O)(=O)c2ccc(-c3ccc(=O)[nH]n3)o2)c(C)c1,-1.72% (inactive),–
Cc1occc1C(=O)NNC(=S)NCC(C)C,-10.8% (inactive),–
Cc1cc(OCC(=O)Nc2ncn[nH]2)c(C)c(C)c1Br,5.33% (inactive),–
CC(CNC(=O)c1nnc(Cc2cccc(F)c2)o1)c1ccccc1 (stereo not given),2.57% (inactive),–
COc1ccc(CNC(=O)COC(=O)/C=C/c2ccc(S(=O)(=O)N3CCOCC3)cc2)cc1,4.4% (inactive),–
O=C(C1=C[C@H](c2coc3ccccc3c2=O)C[C@H](OCc2ccc(CO)cc2)O1)N1CCN(Cc2ccccc2)CC1,-28.2% (inactive),–
CCOc1ccc(C(C)=O)cc1COC(=O)c1cnc(Cl)c(Cl)c1,-19.2% (inactive),–
Cc1ccc(C)c(-n2c(SCC(=O)O)nc3sc4c(c3c2=O)CCCC4)c1,-7.97% (inactive),–
Cc1ccc(S(=O)(=O)N(Cc2nc(-c3ccc(Cl)cc3)no2)C2CCCCC2)cc1,10.4% (inactive),–
Cc1oc2ncnc(N3CCOCC3)c2c1C(=O)NCCc1ccccc1,0.044% (inactive),–
CCCCCC(O)(CCN1CCCCC1)c1ccccc1 (stereo not given),–,31.6 µM (active)
CC1CN(C(=O)N2CCC(C(=O)NCc3cccs3)CC2)c2ccccc2O1 (stereo not given),6.75% (inactive),–
Cc1cc(C)cc(OC(C)C(=O)Nc2nc3c(s2)CCCC3)c1 (stereo not given),5.35% (inactive),–
CCOc1ccc(CCNC(=O)c2c(C)oc3ncn(C)c(=O)c23)cc1,0.186% (inactive),–
CCOC(=O)c1ccc(COC(=O)c2cc(=O)[nH]c3ccccc23)o1,-15.9% (inactive),–
O=S(=O)(c1ccc(SCc2ccccc2)nc1)N1CCCCCC1,-23.4% (inactive),–
Cc1ccc(NC(=O)c2cccnc2C(=O)Nc2ccc(C)cc2)cc1,-0.158% (inactive),–
CC(=O)N1CCN(CC(C)(C)NS(=O)(=O)c2ccc(C)cc2)CC1,-16.5% (inactive),–
COc1ccc(Cl)cc1NC(=O)CSc1nc(=O)[nH]c2c1CCCC2,-13.1% (inactive),–
Cc1ccn2c(Nc3ccc4c(c3)OCCO4)c(-c3ccc(C)s3)nc2c1,4.83% (inactive),–
CC(=O)Oc1cccc(N2C(=O)CC(Nc3ccc(N4CCOCC4)cc3)C2=O)c1 (stereo not given),–,22.4 µM (active)
C=CCN1C=C2C(=O)C(C)(OC(=O)CCc3ccccc3)C(=O)C=C2C=C1c1ccc(C#N)cc1 (stereo not given),-25.6% (inactive),–
O=C(CSCc1cnn(-c2ccccc2)c1-n1cccc1)NCc1ccc(Cl)cc1,-13.6% (inactive),–

SMILES,"activity change, negative = inhibition",Potency
CCc1ccc(CNC(=O)c2cc3c(=O)n(CC)c4ccccc4c3s2)cc1,8.1% (inactive),–
COc1cccc(C(=O)Nc2ccc(-c3cc(C(F)(F)F)nn3-c3ccccc3)cc2)c1,14.5% (inactive),–
O=C(NCC(c1ccc2c(c1)OCO2)N1CCN(c2ccccc2)CC1)C(=O)Nc1ccccc1F (stereo not given),5.99% (inactive),–
COC(=O)c1nc(NC(=O)c2ccc(C(C)(C)C)cc2)n[nH]1,3.65% (inactive),–
CNC(=O)c1c(NC(NC(=O)c2ccco2)C(=O)c2ccc(Cl)cc2)sc2c1CCCC2 (stereo not given),–,25.1 µM (active)
Cc1ccc2oc(=O)c3cnn(CC(=O)NCc4ccccc4Cl)c3c2c1,-4.87% (inactive),–
CCCN1CN=C(NS(=O)(=O)c2ccc(NC(C)=O)cc2)NC1,5.57% (inactive),–
CCOc1ccc(CNC(=O)C2CCCN(S(=O)(=O)N(CC)c3ccc(OCC)cc3)C2)cc1 (stereo not given),-9.5% (inactive),–
Nc1ccccc1SC(C[N+](=O)[O-])c1ccccc1 (stereo not given),–,17.8 µM (active)
CCOC(=O)Nc1ccc2c(c1)N(C(=O)CCCl)c1ccccc1[S@]2=O,–,14.1 µM (active)
COc1cccc(OCCn2c(-c3ccc(Br)cc3)nc3ccccc3c2=O)c1,-2.8% (inactive),–
CCOC(=O)c1oc2c(CN3CCN(CCO)CC3)c(O)c(CC)cc2c(=O)c1-c1nc2ccccc2s1,-26.4% (inactive),–
Cc1cc(C)c(C#N)c(SCc2[nH]nc3c2C(c2ccccc2)C(C#N)=C(N)O3)n1 (stereo not given),–,22.4 µM (active)
CCOc1ccc2oc(=O)cc(CN3CCN(C(=O)c4ccc(F)cc4)CC3)c2c1,-23.7% (inactive),–
CCOc1cccc2cc(-c3cn4c(n3)sc3cc(C)ccc34)c(=O)oc12,1.43% (inactive),–
COC(=O)c1nc(NC(=O)c2ccc(Cl)cc2)n[nH]1,–,39.8 µM (active)
CCOC(=O)NNC(=O)c1ccc(Cl)cc1,9.66% (inactive),–
CC(=O)Nc1ccc(CN2CCN(Cc3ccc(F)c(F)c3)C(CCO)C2)cc1 (stereo not given),–,20 µM (active)
CC(C)C1C2=C(CC(C)(C)CC2=O)ON1c1ccccc1 (stereo not given),–,28.2 µM (active)
Cc1ccc(C)c(Oc2c(C(F)(F)F)oc3c(CN4CCN(C)CC4)c(O)ccc3c2=O)c1,-12.3% (inactive),–
CCCCCCC(O)(CCN1CCCCC1)c1ccccc1 (stereo not given),2.75% (inactive),–
CC(C)c1c(O)nc(SCCOc2ccc(Cl)cc2)[nH]c1=O,0.293% (inactive),–
Cc1nnsc1S(=O)(=O)Cc1ccccc1Cl,-2.4% (inactive),–
CCOc1ccc(S(=O)(=O)c2cn(Cc3ccc(OC)cc3)c3ccc(F)cc3c2=O)cc1,-1.61% (inactive),–
O=C(c1ccc2c(c1)N(Cc1ccccc1)C(=O)c1ccccc1S2(=O)=O)N1CCCC1,0.183% (inactive),–

SMILES,"activity change, negative = inhibition",Potency
Fc1cc(Br)ccc1NC(=S)Nc1cccnc1,–,10 µM (active)
COCCNC(=O)CSc1nc(-c2ccccc2)[nH]c1-c1ccc(C)cc1,4.66% (inactive),–
CC(=O)c1ccc(NC(=O)COc2ccccc2-c2nc(-c3ccccc3)no2)cc1,-3.59% (inactive),–
Cc1ccccc1NC(=S)NNC(=O)c1cccc(Br)c1,-0.509% (inactive),–
Cc1cc(C(=O)NNC(=S)Nc2ccccc2C)cs1,2.83% (inactive),–
Cc1cccc(C(C)C)c1NC(=O)C(NS(=O)(=O)c1cccc2nsnc12)c1ccccc1 (stereo not given),2.93% (inactive),–
COC(=O)c1nc(NC(=O)c2ccc(F)cc2)n[nH]1,–,28.2 µM (active)
N#Cc1ccccc1S(=O)(=O)N1CCN(C(=O)c2cc(-c3ccccc3)nn2-c2ccccc2)CC1,-1.32% (inactive),–
COc1cccc(CNCc2c(C(=O)O)n(Cc3ccc(C)cc3)c3cc(C)ccc23)c1OC,5.78% (inactive),–
Cc1cc(C(=O)COC(=O)CNC(=O)c2ccc(F)cc2)c(C)n1Cc1ccco1,-4.25% (inactive),–
CCOC(=O)c1c(NC(C)=O)c2c3c(sc2n1Cc1c(C)cc(C)cc1C)CCCC3,1.55% (inactive),–
CN1c2ccc(Cl)cc2-c2nc(SCC(=O)Nc3cc(F)ccc3F)ncc2S1(=O)=O,0.619% (inactive),–
Cn1cncc1COC(=O)c1ccc(Cl)cc1,7.13% (inactive),–
O=C(NC(=S)Nc1ccc(NC(=O)c2cccs2)cc1)c1ccc([N+](=O)[O-])cc1,1.64% (inactive),–
O=C(c1ccco1)n1nc(-c2ccc(Cl)cc2)nc1NCc1ccccc1,-1.85% (inactive),–
O=C(CCNS(=O)(=O)c1ccccc1C(F)(F)F)NCc1ccc2c(c1)OCO2,-10.5% (inactive),–
CC1CCCN(c2cc3c(cc2F)c(=O)c(S(=O)(=O)c2cccc(Cl)c2)cn3Cc2ccccc2)C1 (stereo not given),-1.38% (inactive),–
CCOc1ccccc1NC(=O)CCc1nnc2ccc(NCc3ccco3)nn12,-19.5% (inactive),–
CN1CCc2nc(SC(C(=O)O)c3ccccc3)c(C#N)c(-c3cccs3)c2C1 (stereo not given),–,39.8 µM (active)
Cc1ccccc1-c1nc(CS(=O)(=O)CC(=O)N2CCc3ccccc3C2)c(C)o1,–,3.55 µM (active)
O=S(=O)(c1ccc(C2CCCCC2)cc1)N1CCN(c2ccc(Cl)c(Cl)c2)CC1,0.0481% (inactive),–
COc1ccc(N2CCN(S(=O)(=O)CCNC(=O)C(c3ccccc3)c3ccccc3)CC2)cc1,0.85% (inactive),–
COc1ccc(CC(=O)Nc2ccc(-c3nc4ccccc4s3)c(C)c2)cc1,6.41% (inactive),–
CCOc1ccc(C(=O)c2cn(Cc3ccccc3OC)c3ccc(F)cc3c2=O)cc1,1.39% (inactive),–
Cc1ccc(S(=O)(=O)CC(=O)NC(C)c2ccccc2)cc1 (stereo not given),0% (inactive),–

SMILES,"activity change, negative = inhibition",Potency
CCc1ccc(N(CC)C(=O)CCn2cnc3onc(-c4ccc(F)cc4)c3c2=O)cc1,-0.879% (inactive),–
O=C(CSc1cccc2cccnc12)N/N=C/c1cccnc1,10.9% (inactive),–
CNC(=O)NC(=O)CSc1nnc(-c2ccc(F)cc2)n1CC1CCCO1 (stereo not given),6.86% (inactive),–
CCCN1CCN(CCCNC(=O)Cn2nc(CC)n3c(cc4occc43)c2=O)CC1,-11.9% (inactive),–
CCCSc1nc2sc3c(c2c(=O)n1-c1cccc(Br)c1)CC(C)(C)OC3,7.71% (inactive),–
COc1ccc(Nc2cc(C(=O)NCCCN(C)c3ccccc3)c3ccccc3n2)c(OC)c1,9.2% (inactive),–
CCCn1c(=N)n(CC(O)COc2ccccc2OC)c2ccccc21 (stereo not given),4.68% (inactive),–
COc1ccccc1NC(=O)c1sc2nc(C)c(C(=O)Nc3ccc(Cl)cc3)c(-c3ccc(Br)cc3)c2c1N,2.29% (inactive),–
Cc1cc2cc(CNC(=O)c3cccs3)ccc2[nH]1,–,31.6 µM (active)
COc1ccc(C(=O)NCCNc2ccc([N+](=O)[O-])cn2)cc1,-19.1% (inactive),–
CCN(CC(=O)NCc1ccc(Cl)cc1)C(=O)c1c(C)noc1C,-9.68% (inactive),–
COc1ccc(C2C3=C(CCCC3=O)N(CC(=O)O)C3=C2C(=O)CCC3)cc1,-24.2% (inactive),–
O=C(Nc1c(C(=O)N2CCN(c3ccc(F)cc3)CC2)oc2ccccc12)c1ccco1,-0.224% (inactive),–
Cc1ccc(NC(=O)c2cn3c4c(ccc(Cl)c4c2=O)OC(C)C3)cc1C (stereo not given),-0.119% (inactive),–
O=C(CCc1nnc(Cc2ccc3c(c2)OCO3)o1)NCCc1ccccc1Cl,–,31.6 µM (active)
O=C1CSC2(C(=O)N(Cc3ccccc3)c3ccccc32)N1c1cccc(F)c1 (stereo not given),0.896% (inactive),–
Cc1cc(C)c2oc(-c3cccc(NC(=O)c4cccc(F)c4)c3C)nc2c1,1.22% (inactive),–
O=C(C1CC1)N1CCc2cc(Br)cc(S(=O)(=O)N3CCN(c4ccccc4F)CC3)c21,2.49% (inactive),–
O=C(CSc1nc(=O)n(Cc2cccnc2)c2c1CCC2)Nc1ccc(F)cc1F,3.22% (inactive),–
Cc1ccc(/C=C/C(=O)OCC(=O)NCc2ccc(Cl)cc2)o1,–,25.1 µM (active)
COc1ccc(NC(=O)C(=O)NCc2ccco2)cc1,0.649% (inactive),–
CC(NC(=O)CSc1nc2c(cc1C#N)CN(C)CC2)c1ccccc1 (stereo not given),0% (inactive),–
COc1ccc(CCN2C(=O)c3oc4cc(C)cc(C)c4c(=O)c3C2c2ccccc2F)cc1OC (stereo not given),-9.97% (inactive),–
CCOc1ccccc1N(C)C(=O)c1cc2c(s1)-c1ccccc1OC2,0.733% (inactive),–
Nc1nc(Sc2ncccc2[N+](=O)[O-])n[nH]1,2.21% (inactive),–
